Test results taken from PubChem BioAssay (EPA / NIEHS).
Results filed as inconclusive are left out. Activity calls are given as the source filed them. Rule for the calls, unless noted: active = hit-call score of the fitted dose curve at least 0.9, where 1 is the maximum; inactive = score below 0.9.

Experiments:
[1] = CCTE_Harrill_HTTr_Viability_MCF7: CCTE's 6-hour Cell Viability Assessment for the High-Throughput Transcriptomics (HTTr) Platform, in MCF-7 cells cultured in DMEM + 10% fetal bovine serum, Harrill Lab (AID 2284010)
In short: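 Read-out is propidium iodide gain of signal by high-content imaging, reflecting membrane integrity loss. Measurements are taken 6 h after dosing, eight concentrations per chemical, with DMSO serving as baseline for bidirectional curve fitting.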

[2] = CCTE_Harrill_HTTr_Apoptosis_MCF7: CCTE's 6-hour Apoptosis Assessment for the High-Throughput Transcriptomics (HTTr) Platform, in MCF-7 cells cultured in DMEM + 10% fetal bovine serum, Harrill Lab (AID 2284011)
In short: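 Cells are dosed with test chemicals at eight concentrations and imaged 6 hours later for caspase-3/7 activity using a green fluorogenic detection reagent. Activity is fitted in both directions against DMSO controls.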

[3] = CCTE_Harrill_HTTr_CellCount_MCF7: CCTE's Cell Proliferation Assessment for the High-Throughput Transcriptomics (HTTr) Platform, Harrill Lab (AID 2284012; active = hit-call score of the fitted dose curve at least 0.9, where 1 is the maximum;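 note: cells exposed to compound for six hours; intended direction is loss of nuclei count meaning fewer cells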)
In short: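 Cell count served as viability reporter: loss of Hoechst-stained nuclei, counted by high content imaging, marks decreased growth or survival. Exposure was 6 h in MCF-7 cells across eight concentrations, with DMSO as baseline.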

[4] = CCTE_Shafer_MEA_acute_burst_number: CCTE's Neural Acute Assay for Single-Electrode Bursts, Shafer Lab (AID 2284013)
In short: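 Primary rat cortical neurons on 16-electrode MEA wells, DIV 13 or 15, exposed to compound (0.03-40 uM; ≥3 wells); 40-min recordings at 37 C before and after treatment. Burst count expressed as percent change from baseline, DMSO as negative control.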

[5] = CCTE_Shafer_MEA_acute_burst_duration_mean: CCTE's Neural Acute Assay for Mean Burst Duration, Shafer Lab (AID 2284014);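 note: hits are decreases in mean burst duration relative to DMSO controls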
In short: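 Mean burst duration was compared between a 40 min baseline and a 40 min recording in the presence of compound (0.03-40 uM, 37 C), giving percent change per well. Cultures were rat cortical neurons at DIV 13 or 15; wells needed ≥10 active electrodes.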

[6] = CCTE_Shafer_MEA_acute_per_burst_spike_number_mean: CCTE's Neural Acute Assay for Average Number of Spikes Per Burst, Shafer Lab (AID 2284015);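 note: hits are decreases in mean spikes per burst versus baseline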
In short: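 Primary rat cortical neurons on 48-well MEA plates, treated on DIV 13 or 15 at 0.03-40 uM. Spontaneous activity recorded 40 min before and 40 min after compound at 37 C; percent change in mean spikes per single-electrode burst per well, fitted in the loss direction versus DMSO.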

[7] = CCTE_Shafer_MEA_acute_burst_percentage_mean: CCTE's Neural Acute Assay for Percentage of Spikes in a Burst, Shafer Lab (AID 2284017);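 for AC50: curve fitted for loss of signal so potency reflects decreased burst percentage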
In short: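 Primary rat cortical neurons on 16-electrode MEA wells; 40 min baseline recorded at DIV 13 or 15, then 40 min after compound (0.03-40 uM) at 37 C. Well-mean fraction of spikes in single-electrode bursts; percent change from baseline, DMSO as negative control.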

[8] = CCTE_Shafer_MEA_acute_burst_percentage_std: CCTE's Neural Acute Assay for Standard Deviation of Burst Percentage, Shafer Lab (AID 2284018);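 note: fitted in the negative direction so actives lower burst percentage SD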
In short: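 Value is percent change from baseline in the across-electrode SD of spikes-in-bursts percentage, wells with >/= 10 active electrodes. Acute 40-min exposure to 0.03-40 uM on DIV 13 or 15 rat cortical cultures, recorded at 37 C after 40-min baseline.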

[9] = CCTE_Shafer_MEA_acute_per_network_burst_spike_number_mean: CCTE's Neural Acute Assay for Average Number of Spikes in a Network Burst, Shafer Lab (AID 2284019);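 for AC50: curve fitted for loss of signal so actives reduce spikes per network burst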
In short: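 Percent change from baseline in mean spikes per network burst, spikes detected at 8x rms noise. Each compound at 0.03-40 uM in at least three wells of rat cortical cultures, recorded 40 min before and 40 min during exposure.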

[10] = CCTE_Shafer_MEA_acute_per_network_burst_spike_number_std: CCTE's Neural Acute Assay for Standard Deviation of Number of Spikes in a Network Burst, Shafer Lab (AID 2284020);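 note: fitted for decrease in spike-number SD versus DMSO so actives lower it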
In short: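 Endpoint: percent change from 40 min baseline in standard deviation of spikes per network burst, after 40 min compound exposure (0.03-40 uM, 37 C). Cortical rat neurons on MEA at DIV 13 or 15; spikes detected at 8x rms noise, 300-5000 Hz band-pass.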

Measured: AC50

C[C@]12CC[C@@H]3c4ccc(O)cc4CC[C@H]3[C@@H]1C[C@@H](O)[C@@H]2O
inactive: [1] | [2] | [3]

CN(C)CCOC(c1ccccc1)c1ccccc1
active: [4] 3.11 µM | [7] 5 µM
not listed: [3]
inactive: all other assays above

CC1CCC(CO)CC1 (centres undefined)
inactive: [1] | [2] | [3]

CCCCc1oc2ccccc2c1C(=O)c1cc(I)c(OCCN(CC)CC)c(I)c1
inactive: all assays above

COC1=CC(=O)C[C@@H](C)[C@]12Oc1c(Cl)c(OC)cc(OC)c1C2=O
inactive: [1] | [2] | [3]

CCCCCCCCCCCCOS(=O)(=O)O
inactive: [1] | [2] | [3]

O=C1NS(=O)(=O)c2ccccc21
active: [4] 0.003 µM
inactive: all other assays above

CCC(C)c1ccccc1O (centres undefined)
active: [4] 2.44 µM | [7] 7.61 µM
inactive: all other assays above

Cc1cccc2c1ccc1ccccc12
inactive: [1] | [2] | [3]

Cn1sccc1=O
inactive: [1] | [2] | [3]

Oc1ccc(Cc2ccccc2O)cc1
active: [4] 0.0236 µM
not listed: [1] | [2] | [3]
inactive: all other assays above

CC(=O)Nc1ccc(O)cc1
inactive: all assays above

OCC(CO)(CBr)CBr
inactive: all assays above

CC(C)c1c(C(=O)Nc2ccccc2)c(-c2ccccc2)c(-c2ccc(F)cc2)n1CC[C@@H](O)C[C@@H](O)CC(=O)O
inactive: [1] | [2] | [3]

CC(C)(C)c1ccc(O)c(O)c1
inactive: [1] | [2] | [3]

Oc1c(Cl)cc(Cl)cc1Sc1cc(Cl)cc(Cl)c1O
active: [6] 9.08 µM | [7] 7.11 µM | [10] 5 µM
inactive: all other assays above

CCCCCC(C)OC(=O)COc1ccc(Cl)c2cccnc12 (centres undefined)
inactive: [1] | [2] | [3]

O=C(CCCN1CCC(O)(c2ccc(Cl)cc2)CC1)c1ccc(F)cc1
active: [9] 0.451 µM
inactive: all other assays above

Cc1cc(Cc2cc(C)cc(C(C)(C)C)c2O)c(O)c(C(C)(C)C)c1
inactive: [1] | [2] | [3]

CCCCCCCCC(C)=O
inactive: [1] | [2] | [3]

C=Cc1ccc(O)c(OC)c1
inactive: [1] | [2] | [3]

CC(C)(C)c1ccc(CCC=O)cc1
inactive: [1] | [2] | [3]

CNNCc1ccc(C(=O)NC(C)C)cc1
inactive: [1] | [2] | [3]

CCCCCCCCCCCC
inactive: all assays above

Brc1ccc(Oc2ccc(Br)cc2Br)cc1
inactive: [1] | [2] | [3]

N=C(N)c1ccc(OCCCCCOc2ccc(C(=N)N)cc2)cc1
active: [7] 26.9 µM | [8] 31.8 µM
inactive: all other assays above

CCCCCCCCCCCCCCCCCC[N+](C)(C)Cc1ccccc1
inactive: [1] | [2] | [3]

O=c1cc(-c2ccccc2)oc2ccc3ccccc3c12
inactive: [1] | [2] | [3]

CC1COCc2cc3c(cc21)C(C)(C)C(C)C3(C)C (centres undefined)
inactive: [1] | [2] | [3]

CCC(=O)O
inactive: [1] | [2] | [3]

C[C@]12CC[C@@H]3c4ccc(O)cc4CC[C@H]3[C@@H]1CC[C@@H]2OC(=O)CCC1CCCC1
inactive: [1] | [2] | [3]

O=C(O)C(=O)O
inactive: [1] | [2] | [3]
